A number with no mark means an inactive call. Inconclusive results are not listed. Calls of active or inactive are those of the source. Unless noted, calls follow the shape of the dose curve; as a rule, active = well fitted curve in the direction sought with a large enough effect in the repeat runs; inconclusive = weak or mixed curves; inactive = no such curve, though single readings can be large; an effect the other way counts as inactive or inconclusive.

Here are results for 23 compounds from PubChem BioAssay (NCATS).

Experiment [1] addresses Cytochrome P450 3A4 (Homo sapiens) (UniProt P08684). In words: qHTS Assay for Inhibitors and Substrates of Cytochrome P450 3A4 (AID 884; active = well fitted curve in the direction sought with a large enough effect; an effect the other way counts as inactive or inconclusive; also: potency is read from the fitted curve at half-maximal effect; nearly all actives have a fitted effect of over 50% in size). The gist of the method:
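20 nM human CYP3A4 with 25 uM Luciferin-PPXE (at KM) in 200 mM KPO4, preincubated 10 min with compound; NADPH regeneration started a 60 min RT reaction. Luciferin detected by luminescence, normalized to 57 uM ketoconazole as full inhibition.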
A general note: Quantitative high-throughput screening tests each substance at several concentrations.

For experiment [2] the target is unchanged. The experiment in a line: qHTS Assay for Activators of Cytochrome P450 3A4 (AID 885; active = well fitted curve in the direction sought with a large enough effect; an effect the other way counts as inactive or inconclusive; also: nearly all actives have a fitted effect of over 65% in size). The gist of the method:
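Human CYP3A4 (20 nM) with Luciferin-PPXE at 25 uM (its KM) in 200 mM KPO4; 10 min compound preincubation, then NADPH regeneration and 60 min reaction at RT. Luciferin read by luminescence; normalized to 57 uM ketoconazole full inhibition.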

The target in experiment [3] is DNA dC->dU-editing enzyme APOBEC-3G (Homo sapiens) (UniProt Q9HC16). The experiment in a line: qHTS for inhibitors of Vif-A3G interactions: Validation (AID 588379; active = well fitted curve in the direction sought with a large enough effect; an effect the other way counts as inactive or inconclusive; also: 0% is about no effect). The gist of the method: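 HeLa cells stably expressing Vif and A3G-eYFP, 700 cells/well, incubated overnight at 37 deg C, then exposed to compound overnight at 37 deg C. Inhibition of Vif-mediated degradation read as increased yellow fluorescence (Ex 488/Em 500-530) by laser-scanning cytometry.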

Experiment [4] concerns the target Androgen receptor (Homo sapiens) (UniProt P10275). The experiment in a line: qHTS assay for small molecule agonists of androgen receptor signaling (AID 588515; active = well fitted curve in the direction sought with a large enough effect in the signal ratio, with a control signal flat; the % refers to the signal ratio; also: % is scaled to controls: 0 for no effect and ±100 for the full control effect). The settings on record: AR-UAS-bla HEK293, beta-lactamase ratio, agonist 16 h; activation: hits give high values. In short, it runs like this: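 EC50 and efficacy came from Hill fits of titrations (up to 92 uM) normalized to 30 nM R1881 as 100% and DMSO as 0%. Compound exposure was 16 h at 37 C on AR-UAS-bla HEK293 cells, with a 405/460/530 nm CCF4 fluorescence read.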

The target is the same in experiment [5]. In words: qHTS assay for small molecule antagonists of androgen receptor signaling (AID 588516; active = well fitted curve in the direction sought with a large enough effect in the signal ratio, with a control signal flat, not every such curve was filed as active; the % refers to the signal ratio; also: % is scaled to controls: 0 for no effect and ±100 for the full control effect). In short, it runs like this: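 Antagonist mode: inhibition of R1881-stimulated (10 nM final) bla reporter in GeneBLAzer AR HEK 293 cells, 16 h at 37C, compounds titrated. IC50 and efficacy from Hill-equation fits of 405/460–530 nm FRET ratios.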
The target in experiment [6] is Bile acid receptor (Homo sapiens) (UniProt Q96RI1). In words: qHTS assay for small molecule antagonists of farnesoid X receptor signaling (AID 588526; calls by dose curve; also: % is scaled to controls: 0 for no effect and ±100 for the full control effect). In short, it runs like this:
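Antagonist mode: titrated compounds tested against chenodeoxycholic acid stimulation (normalized to 50 uM CDCA and DMSO) in GeneBLAzer HEK293T cells for 16 h. Beta-lactamase read by CCF4 fluorescence; IC50 from Hill fits.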

Experiment [7] concerns the target Glucocorticoid receptor (Homo sapiens) (UniProt P04150). The experiment in a line: qHTS assay for small molecule agonists of glucocorticoid receptor signaling (AID 588532; active = well fitted curve in the direction sought with a large enough effect in the signal ratio, with a control signal flat; the % refers to the signal ratio;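 also: 100% = dexamethasone at 0.1 µM and 0% = DMSO only wells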). The settings on record: HeLa MMTV-bla, beta-lactamase ratio, agonist, 18 h; hits give high values; percent of dexamethasone control, DMSO zero. The gist of the method: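 HeLa GRE-bla reporter cells; 18 h compound exposure at 37 C; 2 h CCF4 loading at room temperature; fluorescence at 460 and 530 nm; EC50 by Hill equation.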

Experiment [8] shares this target. In words: qHTS assay for small molecule antagonists of glucocorticoid receptor signaling (AID 588533; active = well fitted inhibition curve with a large enough effect in the signal ratio, with a control signal flat, not every such curve was filed as active; the % refers to the signal ratio; also: % is scaled to controls: 0 for no effect and ±100 for the full control effect). The gist of the method:
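Antagonist-mode qHTS: compound titrations added to GRE-bla HeLa cells, then dexamethasone 2 nM final; 18 h, 37 C. CCF4 FRET fluorescence normalized to dexamethasone and DMSO; IC50 from Hill fit.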

The target of experiment [9] is Peroxisome proliferator-activated receptor delta (Homo sapiens) (UniProt Q03181). In words: qHTS assay for small molecule antagonists of peroxisome proliferator-activated receptor delta signaling (AID 588535; active = well fitted inhibition curve with a large enough effect in the signal ratio, with a control signal flat, not every such curve was filed as active; the % refers to the signal ratio). The gist of the method:
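Antagonist-mode beta-lactamase reporter (GeneBLAzer PPAR-delta-UAS-bla) in HEK293T cells, 2% charcoal/dextran FBS, 4000 cells/well. Compound titrations, 18 h at 37 C; CCF4 ratio read, IC50 and efficacy from Hill fits.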

Experiment [10] can be described thus: qHTS assay for small molecule agonists of the antioxidant response element (ARE) signaling pathway (AID 651741; active = well fitted activation curve with a large enough effect in the signal ratio; the % refers to the signal ratio; also: potency is read from the fitted curve at half-maximal effect; as to activation: % of control where 0% means no effect). In short, it runs like this:
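CellSensor ARE-bla HepG2 cells (2,000/well) carrying ARE-driven beta-lactamase, exposed 16 h at 37 C. LiveBLAzer B/G FRET substrate added for 2 h at room temperature; fluorescence intensity read.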

The nature of experiment [11]: qHTS assay for small molecule activators of the p53 signaling pathway (AID 651743; active = well fitted activation curve with a large enough effect in the signal ratio, not every such curve was filed as active; the % refers to the signal ratio; also: series mostly up to about 92 µM; % of control where 0% means no effect). The settings on record: HCT-116 p53RE-bla, beta-lactamase FRET ratio, 16 h; activation: hits give high values. In short, it runs like this:
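p53RE-bla HCT-116 cells carrying a beta-lactamase reporter under p53 response elements were exposed to compounds for 16 hours at 37 C. Reporter activity read as fluorescence after 2 hours at room temperature with LiveBLAzer B/G FRET substrate.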

A short description of experiment [12]: qHTS assay for small molecule agonists of the antioxidant response element (ARE) signaling pathway measured by Nrf2-dependant transcriptional activity (AID 720636). Also: potency is read from the fitted curve at half-maximal effect.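 As to activation: HepG2 cells with an ARE-driven luciferase reporter; % of control where 0% means no effect.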 The gist of the method:
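In HepG2 cells engineered with an Nrf2-responsive luciferase gene, ARE induction was quantified as luminescence after 16 hr compound treatment at 37 C.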

Experiment [13] has as its target Thyroid hormone receptor beta (Homo sapiens) (UniProt P10828). In words: qHTS assay for small molecule antagonists of thyroid hormone receptor beta signaling (AID 588547; active = well fitted inhibition curve with a large enough effect in the signal ratio, with a control signal flat, not every such curve was filed as active; the % refers to the signal ratio). The conditions noted are these: TR-UAS-bla HEK293, beta-lactamase ratio, antagonist mode, 18 h. The gist of the method:
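TR-UAS-bla GripTite HEK293 cells in 2% charcoal/dextran FBS medium; compounds 0.59 nM to 92 uM with T3 at 0.4nM final, 18 h at 37 C. Beta-lactamase read by CCF4 fluorescence (460/530 nm); Hill fits gave IC50 and efficacy.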

Thyroid hormone receptor beta (Homo sapiens), sequence (P10828 whole entry, looked up): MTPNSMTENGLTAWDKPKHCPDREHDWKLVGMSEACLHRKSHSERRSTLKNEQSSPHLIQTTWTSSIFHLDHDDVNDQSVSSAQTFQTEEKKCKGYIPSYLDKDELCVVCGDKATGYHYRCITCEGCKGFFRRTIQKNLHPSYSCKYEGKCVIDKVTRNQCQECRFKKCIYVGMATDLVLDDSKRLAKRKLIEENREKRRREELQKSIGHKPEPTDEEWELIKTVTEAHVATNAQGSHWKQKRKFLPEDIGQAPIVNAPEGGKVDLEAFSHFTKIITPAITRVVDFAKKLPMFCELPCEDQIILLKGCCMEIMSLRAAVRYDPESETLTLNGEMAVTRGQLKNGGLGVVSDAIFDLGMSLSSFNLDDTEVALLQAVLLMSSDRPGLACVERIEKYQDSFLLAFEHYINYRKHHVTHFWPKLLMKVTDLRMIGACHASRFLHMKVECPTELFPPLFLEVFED
DNA dC->dU-editing enzyme APOBEC-3G (Homo sapiens), sequence (Q9HC16 whole entry, looked up): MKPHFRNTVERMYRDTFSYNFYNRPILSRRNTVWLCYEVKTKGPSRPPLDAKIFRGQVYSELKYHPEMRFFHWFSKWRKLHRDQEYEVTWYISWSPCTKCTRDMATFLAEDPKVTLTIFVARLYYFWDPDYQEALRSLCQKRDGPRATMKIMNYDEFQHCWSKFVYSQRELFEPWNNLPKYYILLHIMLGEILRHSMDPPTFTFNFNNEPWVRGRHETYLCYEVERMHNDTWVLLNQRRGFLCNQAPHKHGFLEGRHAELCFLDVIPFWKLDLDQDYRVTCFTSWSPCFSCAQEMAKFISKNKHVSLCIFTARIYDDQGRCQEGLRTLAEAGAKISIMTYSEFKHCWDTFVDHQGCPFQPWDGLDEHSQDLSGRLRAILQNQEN
Glucocorticoid receptor (Homo sapiens), sequence (P04150 whole entry, looked up): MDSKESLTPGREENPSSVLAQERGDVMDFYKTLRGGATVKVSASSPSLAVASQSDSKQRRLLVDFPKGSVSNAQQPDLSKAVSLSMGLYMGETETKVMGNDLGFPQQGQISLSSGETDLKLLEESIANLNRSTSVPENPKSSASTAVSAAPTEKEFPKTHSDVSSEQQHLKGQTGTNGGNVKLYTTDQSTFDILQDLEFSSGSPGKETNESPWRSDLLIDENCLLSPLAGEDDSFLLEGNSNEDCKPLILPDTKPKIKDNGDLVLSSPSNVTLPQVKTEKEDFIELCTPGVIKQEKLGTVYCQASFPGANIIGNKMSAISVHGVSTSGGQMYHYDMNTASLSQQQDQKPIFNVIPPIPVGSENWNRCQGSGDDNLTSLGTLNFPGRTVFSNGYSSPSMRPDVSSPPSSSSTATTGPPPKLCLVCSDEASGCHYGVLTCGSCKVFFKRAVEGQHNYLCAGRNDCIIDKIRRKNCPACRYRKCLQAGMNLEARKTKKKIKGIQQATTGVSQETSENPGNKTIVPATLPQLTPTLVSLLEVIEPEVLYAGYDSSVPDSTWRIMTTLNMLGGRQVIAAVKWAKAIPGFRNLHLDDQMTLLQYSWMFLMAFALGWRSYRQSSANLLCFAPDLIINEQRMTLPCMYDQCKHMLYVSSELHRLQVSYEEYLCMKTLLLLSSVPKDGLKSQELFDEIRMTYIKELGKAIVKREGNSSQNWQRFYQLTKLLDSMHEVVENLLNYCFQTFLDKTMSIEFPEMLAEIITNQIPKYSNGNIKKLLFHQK
Androgen receptor (Homo sapiens), sequence (P10275 whole entry, looked up): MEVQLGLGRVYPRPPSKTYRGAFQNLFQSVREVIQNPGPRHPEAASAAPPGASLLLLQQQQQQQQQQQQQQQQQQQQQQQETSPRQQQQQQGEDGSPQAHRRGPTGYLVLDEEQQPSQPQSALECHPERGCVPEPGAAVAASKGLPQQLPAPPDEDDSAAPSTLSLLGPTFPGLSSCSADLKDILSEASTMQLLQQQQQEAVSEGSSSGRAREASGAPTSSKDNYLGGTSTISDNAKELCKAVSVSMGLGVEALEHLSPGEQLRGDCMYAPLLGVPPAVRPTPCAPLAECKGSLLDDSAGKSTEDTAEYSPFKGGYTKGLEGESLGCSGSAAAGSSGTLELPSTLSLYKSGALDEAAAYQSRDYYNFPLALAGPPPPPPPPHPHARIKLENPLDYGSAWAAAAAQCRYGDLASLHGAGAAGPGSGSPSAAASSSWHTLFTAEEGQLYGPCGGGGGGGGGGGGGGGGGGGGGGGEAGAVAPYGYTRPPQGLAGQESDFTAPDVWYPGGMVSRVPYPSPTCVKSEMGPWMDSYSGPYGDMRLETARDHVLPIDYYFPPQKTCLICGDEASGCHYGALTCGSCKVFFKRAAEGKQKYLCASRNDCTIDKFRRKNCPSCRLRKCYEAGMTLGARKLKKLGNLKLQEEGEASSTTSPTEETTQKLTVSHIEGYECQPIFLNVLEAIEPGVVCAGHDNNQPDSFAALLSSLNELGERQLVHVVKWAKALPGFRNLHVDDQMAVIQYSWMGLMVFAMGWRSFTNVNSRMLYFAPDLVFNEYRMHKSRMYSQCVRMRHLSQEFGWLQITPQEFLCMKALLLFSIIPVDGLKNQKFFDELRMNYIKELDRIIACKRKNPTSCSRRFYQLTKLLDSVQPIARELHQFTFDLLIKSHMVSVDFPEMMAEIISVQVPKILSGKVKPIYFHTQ
Bile acid receptor (Homo sapiens), sequence (Q96RI1 whole entry, looked up): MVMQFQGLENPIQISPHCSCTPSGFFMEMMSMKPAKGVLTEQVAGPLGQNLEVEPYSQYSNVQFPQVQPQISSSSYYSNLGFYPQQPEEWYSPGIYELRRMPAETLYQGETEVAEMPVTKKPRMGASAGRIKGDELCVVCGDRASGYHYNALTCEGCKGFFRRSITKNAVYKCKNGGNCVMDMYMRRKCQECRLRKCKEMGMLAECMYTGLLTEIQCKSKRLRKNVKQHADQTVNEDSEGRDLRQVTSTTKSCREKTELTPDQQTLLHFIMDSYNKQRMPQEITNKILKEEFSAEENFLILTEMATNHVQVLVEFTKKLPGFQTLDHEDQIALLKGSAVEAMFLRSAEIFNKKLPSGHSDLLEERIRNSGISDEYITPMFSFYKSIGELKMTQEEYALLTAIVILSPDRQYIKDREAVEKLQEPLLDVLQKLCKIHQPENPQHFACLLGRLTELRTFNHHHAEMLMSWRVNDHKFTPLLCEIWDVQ
Cytochrome P450 3A4 (Homo sapiens), sequence (P08684 whole entry, looked up): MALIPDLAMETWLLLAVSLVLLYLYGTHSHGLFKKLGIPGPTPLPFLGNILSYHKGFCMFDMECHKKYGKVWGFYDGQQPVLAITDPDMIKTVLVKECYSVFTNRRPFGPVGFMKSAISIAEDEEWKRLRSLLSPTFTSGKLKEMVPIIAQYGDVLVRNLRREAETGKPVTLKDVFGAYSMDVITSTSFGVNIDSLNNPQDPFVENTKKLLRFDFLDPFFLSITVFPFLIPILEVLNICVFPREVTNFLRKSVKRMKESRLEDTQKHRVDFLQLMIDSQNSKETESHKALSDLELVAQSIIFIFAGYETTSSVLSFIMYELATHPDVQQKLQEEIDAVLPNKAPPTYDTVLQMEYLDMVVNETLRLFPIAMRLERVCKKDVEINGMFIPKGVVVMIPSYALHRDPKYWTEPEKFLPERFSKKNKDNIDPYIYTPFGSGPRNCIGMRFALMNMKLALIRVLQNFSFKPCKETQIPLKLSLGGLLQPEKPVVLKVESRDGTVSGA
Peroxisome proliferator-activated receptor delta (Homo sapiens), sequence (Q03181 whole entry, looked up): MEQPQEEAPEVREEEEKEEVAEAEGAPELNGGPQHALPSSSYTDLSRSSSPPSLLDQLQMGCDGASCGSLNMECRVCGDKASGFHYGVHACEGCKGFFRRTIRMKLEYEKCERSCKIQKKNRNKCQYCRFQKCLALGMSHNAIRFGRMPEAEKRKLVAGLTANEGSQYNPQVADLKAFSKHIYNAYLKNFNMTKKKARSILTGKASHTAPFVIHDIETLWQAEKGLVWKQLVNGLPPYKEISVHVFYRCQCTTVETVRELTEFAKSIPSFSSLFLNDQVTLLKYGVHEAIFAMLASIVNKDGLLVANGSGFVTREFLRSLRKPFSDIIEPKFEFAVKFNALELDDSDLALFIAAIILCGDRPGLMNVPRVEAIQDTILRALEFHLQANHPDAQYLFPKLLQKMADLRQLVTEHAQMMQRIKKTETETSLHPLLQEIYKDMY

In the case of `O=C(Cc1ccc(Cl)cc1)c1c(O)cc(O)cc1O`, the Potency in experiment [1] was 5.01 µM (active). The Potency result in [2] and in [3] was “inactive” each time.

Take `CC1CC2(C)Oc3ccccc3C3OCC1(COC(=O)Nc1ccccc1)C(C)C32` (stereo unspecified): the Potency in [1] was 10 µM (active). Further, the Potency entry in experiment [2] and in experiment [3] was “inactive” in each case.

With `CC(=O)OCC1OC(Oc2cc(OC(C)=O)c3c(=O)cc(-c4ccc(OC(C)=O)c(OC(C)=O)c4)oc3c2)C(OC(C)=O)C(OC(C)=O)C1OC(C)=O` (stereo unspecified), in experiment [1], the Potency is 3.98 µM (active). In addition, the Potency entry in experiment [2] and in [3] was “inactive” throughout.

On to `O=c1cc(-c2cccc(O)c2)oc2cccc(O)c12`, for which, in experiment [1], the Potency was 7.94 µM (active). The Potency entry in experiment [2] and in [3] was “inactive” throughout.

`CC(=O)OC1CCC2(C)C3CCC4(C)C(CC5CCCCC54C(C)=O)C3CC(=O)[C@@]2(O)C1` (stereo partly specified): in experiment [1], the Potency was 10 µM (active). Moreover, the Potency result in [2] and in experiment [3] was “inactive” throughout.

As to `CNc1nc(=O)n(C2CCCCC2)c(=O)n1C`, the activation was -4.83% in [4], -5.96% in experiment [7] and 0.353% in experiment [11]. For the same compound, the outcome in [5] was inactive. Further, the Potency entry in experiment [6], in experiment [8], in experiment [9], in [10] and in [12] was “inactive” throughout.

Turning to `CC(=O)N(CCN(C(C)=O)C(C)=O)C(C)=O`, the activation in experiment [4] is 11.2%; in experiment [7] it was -10.7%; in [11], 0.892%. For the same compound, the call in experiment [5] was inactive. The Potency result in experiment [6], in experiment [8], in experiment [10] and in experiment [12] was “inactive” each time. Besides, the activity change % (negative = inhibition) in experiment [13] is -8.71%.

Take `CC(C)C(=O)OCC(C)(C)C(O)C(C)C` (stereo unspecified): the Potency entry in experiment [6], in experiment [8], in experiment [9], in [10] and in [12] was “inactive” each time. Further, the activation is -3.75% in [7] and -2.18% in experiment [11]. The activity change % (negative = inhibition) in [13] is -5.03%.

As to `O=c1[nH]c(=O)c2[nH]cnc2[nH]1`, the activation in [4] was 2.45%; in experiment [7], 3.26%; in [11], 4.14%. Further, the outcome in experiment [5] was inactive. The Potency result in experiment [8], in experiment [10] and in experiment [12] was “inactive” each time. Besides, the activity change % (negative = inhibition) in experiment [13] was 11.6%.

On to `CC(C)(C)C(O)/C(=C\c1ccc(Cl)cc1)n1cncn1` (stereo unspecified), for which the values for the activation in [4], in [7] and in experiment [11] were -3.93%, 0.903% and -2.96%, respectively. In addition, the compound was called inactive in experiment [5]. For the same compound, the Potency entry in experiment [6], in experiment [8], in [9] and in [12] was “inactive” throughout.

As for `C=C(C)C(=O)OCCOC(=O)C(=C)C`, the compound was classed as inactive in experiment [5]. Moreover, the activation in [7] is -0.861%; in experiment [11] it was -1.01%. For the same compound, the Potency result in experiment [8], in [9], in experiment [10] and in [12] was “inactive” throughout. In addition, the activity change % (negative = inhibition) in experiment [13] was 17.4%.

For the compound `CNc1nc(=O)n(C2CCC(O)CC2)c(=O)n1C` (stereo unspecified), in [5], the result was inactive. Moreover, the Potency result in experiment [6], in experiment [8], in experiment [9] and in [12] was “inactive” throughout. Further, the activation was 2.82% in [7] and 1.92% in [11].

With `O=C(c1ccc(Cl)cc1)c1ccc(Cl)cc1`, the activation in [4] was 19.9%; in experiment [11], 1.92%. The compound was called inactive in [5].

In the case of `Cn1c(=O)[nH]c(=O)n(C2CCCCC2)c1=O`, the result in [5] was inactive. Also, the Potency result in [6] and in experiment [8] was “inactive” each time. For the same compound, the activation in experiment [7] is 12.5%; in [11], -1.53%. In addition, in experiment [13], the activity change % (negative = inhibition) was 4.13%.

For `Cn1c(=O)[nH]c(=O)n(C2CCC(O)CC2)c1=O` (stereo unspecified), the activation was 1.63% in experiment [4], -2.18% in experiment [7] and 2.9% in experiment [11]. Further, the outcome in [5] was inactive. The Potency entry in experiment [6], in experiment [8], in [9] and in [12] was “inactive” throughout. In experiment [13], the activity change % (negative = inhibition) is 3.03%.

In the case of `Cc1ccc(N=Nc2c(O)ccc3ccccc23)c(C)c1`, the activation in experiment [4] was -2.14%; in experiment [7], -16.9%. The compound was called inactive in experiment [5]. In addition, the Potency entry in [6] and in experiment [9] was “inactive” each time. For the same compound, the activity change % (negative = inhibition) in experiment [13] was 9.11%. The Potency is 7.7 µM (active) in [10] and 10.9 µM (active) in [12].

Take `CCCCCCCOC(=O)c1ccccc1C(=O)OCCCCCCC`: the activation in experiment [4] is -1.72%; in experiment [7] it was -3.48%; in experiment [11], -3.71%. The call in [5] was inactive. Moreover, the Potency entry in experiment [6], in experiment [8], in experiment [9] and in experiment [12] was “inactive” throughout.

Consider `N[C@@H]1[C@@H](O)[C@H](O)[C@@H](CO)O[C@H]1O`, for which the activation in experiment [4] was 9.13%. Further, the compound was called inactive in [5]. Besides, the Potency result in experiment [9] and in experiment [12] was “inactive” each time.

Take `CC1(C)CC(NCCCCCCNC2CC(C)(C)NC(C)(C)C2)CC(C)(C)N1`: the activation is 6.67% in [4], -7.91% in experiment [7] and -1.03% in experiment [11]. For the same compound, the outcome in experiment [5] was inactive. In addition, the Potency entry in experiment [6], in experiment [8] and in experiment [12] was “inactive” throughout. Besides, the activity change % (negative = inhibition) in experiment [13] was -26.6%.

For the compound `NN(c1ccccc1)c1ccccc1`, the activation was 8.8% in experiment [4], -3.55% in experiment [7] and -3.49% in [11]. Moreover, the compound was called inactive in experiment [5]. The Potency result in experiment [6], in experiment [9] and in experiment [12] was “inactive” each time.

For `CCCCCCCCCCCCCc1ccccc1`, the Potency entry in experiment [6], in experiment [8], in [10] and in [12] was “inactive” each time. In addition, the activation was -7.21% in experiment [7] and 1.08% in experiment [11]. Further, the activity change % (negative = inhibition) in [13] is 11.3%.

For the compound `Cl[Si](Cl)(c1ccccc1)c1ccccc1`, the Potency entry in [6], in [8] and in experiment [12] was “inactive” in each case. The values for the activation in experiment [7] and in experiment [11] were 0.877% and -1.29%, respectively. The Potency in experiment [10] is 54.5 µM (active).

Consider `CC(C)c1ccc2cc(C(C)C)ccc2c1`, for which the figures for the activation in [4] and in experiment [7] were -3.98% and -1.13%, respectively. The result in [5] was inactive.
